Only some compounds are listed: those with a hit (about 8.8% of all), similar ones and a draw of the others.
HTT aggregate: mutant huntingtin aggregation inhibition; PC12 HttQ103-GFP aggregates, Acumen cytometry, 40 h; Potency, µM (highest dose often 46.1 µM), without a hit: at the top dose activity change, negative = inhibition, hits mostly inhibitors; 220,000 compounds, 1.1% hits; AID 1688; active means well fitted curve in the direction sought with a large enough effect; inconclusive means small, poorly fitted or top-dose-only effect, or another doubt; inactive means no such curve, though single readings can be large; an effect the other way counts as inactive or inconclusive; further: on the % scale 0 is the no-effect control and ±100 the full control effect; nearly all actives have a fitted effect of over 60% in size
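Inducible Q103 Huntingtin exon 1–GFP PC12 line, 1500 cells/well in phenol red free DMEM with 5% equine and 5% calf serum. Tebufenozide 100 nM induced expression; compounds titrated; aggregates quantified by cytometry.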
HPGD inh: inhibitors of human 15-hydroxyprostaglandin dehydrogenase (HPGD); P15428; purified HPGD, NADH fluorescence kinetic, PGE2 substrate; Potency, µM, for inactives: at the highest dose activity change, negative = inhibition, actives largely listed as inhibitors; 150,000 compounds, 4.3% hits; AID 894; further: on the % scale 0 is the no-effect control and ±100 the full control effect
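NADH formation kinetics: reaction with 30 uM PGE2 and 1 mM NAD+ (final), 20 nM enzyme, Tris-HCl pH 8 with Tween 20, after 15 min compound preincubation at room temperature. Fluorescence change, last versus first of five reads.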
ALDH1A1 block: ALDH1A1 (human) enzyme inhibition; P00352; Purified ALDH1A1, NADH fluorescence, propionaldehyde substrate; Potency, µM (titrated, usually from 75.3 µM), inactives show top-dose activity, negative = inhibition, usual class: inhibitors; 220,000 compounds, 7.3% hits;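 further: plate controls were no enzyme wells and a reference inhibitor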
Target sequence (P00352 whole entry, looked up): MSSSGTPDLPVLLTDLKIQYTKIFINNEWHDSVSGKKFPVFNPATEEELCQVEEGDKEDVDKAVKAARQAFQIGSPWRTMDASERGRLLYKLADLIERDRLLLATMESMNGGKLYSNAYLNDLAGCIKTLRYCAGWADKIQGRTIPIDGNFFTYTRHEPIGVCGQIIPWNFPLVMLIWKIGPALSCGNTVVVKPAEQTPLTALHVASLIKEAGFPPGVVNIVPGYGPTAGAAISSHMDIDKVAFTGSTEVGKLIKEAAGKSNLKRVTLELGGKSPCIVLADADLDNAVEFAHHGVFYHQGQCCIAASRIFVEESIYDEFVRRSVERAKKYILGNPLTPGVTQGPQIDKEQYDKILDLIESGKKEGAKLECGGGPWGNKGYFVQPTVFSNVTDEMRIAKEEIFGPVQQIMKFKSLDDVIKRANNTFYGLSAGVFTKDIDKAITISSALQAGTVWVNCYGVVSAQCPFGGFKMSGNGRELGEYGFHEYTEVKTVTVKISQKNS
Lamin A splicing: changes lamin A minigene splicing in HeLa cells; HeLa LMNA splicing GFP/RFP minigene ratio, 48 h; 200,000 compounds, 0.01% hits; Potency, µM (doses to about 46.1 µM), without a hit: at the top dose ratio change, negative = inhibition, most hits filed as inhibitors; active means well fitted inhibition curve with a large enough effect in the signal ratio, with a control signal flat, not every such curve was filed as active; inconclusive means small, poorly fitted or top-dose-only effect, or effect the other way, or a change in a side signal; the % refers to the signal ratio; further: on the % scale 0 is the no-effect control and ±100 the full control effect
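S3 HeLa cells stably expressing lamin A-EGFP splicing minigene plus DsRed2, 600 cells/well, 48 h compound exposure at 37C. Laser-scanning cytometry; analysed as GFP (500-530 nm)/RFP (575-640 nm) total intensity ratio; 0.5% DMSO vehicle.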
HTT ATP protect: cytoprotection in Huntington HTT-Q103 PC12 cell model | PC12 HTT-Q103 induced, cytoprotection, ATP luminescence, 40 h | Potency, µM (titrated, usually from 56.4 µM), for inactives: cytoprotection (ATP increase), actives largely listed as activators | 230,000 compounds, 0.14% hits; active means well fitted curve in the direction sought with a large enough effect; inconclusive means small, poorly fitted or top-dose-only effect, or another doubt; inactive means no such curve, though single readings can be large; an effect the other way counts as inactive or inconclusive; further: % of control where 0% means no effect; nearly all actives have a fitted effect of over 45% in size
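PC12 cells stably carrying ecdysone-inducible Htt exon 1 (Q103)–GFP were induced with 100 nM tebufenozide (final) alongside library compounds in a dose series. Cytoprotection was scored as retained ATP by ATPlite luminescence.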
The depositor's hits bear a star; ? = inconclusive; . = no result shown; ! = not active in a repeat; [ ] = another dose, or the depositor's remark. Unless noted, the call rests on the fitted dose curve; in most records, active means well fitted inhibition curve with a large enough effect (not every such curve was filed as active); inconclusive means small, poorly fitted or top-dose-only effect, or another doubt; inactive means no such curve, though single readings can be large or run the other way. Potency means the concentration at half of the fitted maximal effect.

SMILES	HTT aggregate	HPGD inh	ALDH1A1 block	Lamin A splicing	HTT ATP protect
C=CCNC(=S)Nc1nc2c(cc1C(=O)OCC)COC(C)(C)C2	5.9%[9.22 µM]	.	.	.	10.5%[10 µM]
CCOC(=O)c1cc(-c2ccccc2)n(-c2cccc(C(=O)NC(C)CC)c2)c1C (stereo unspecified)	.	.	.	7.5%[46 µM]	.
O=C(C1CCN(S(=O)(=O)c2cccc3nonc23)CC1)N1CCN(c2ccccc2F)CC1	.	.	.	2.0%[46 µM]	.
Cc1ccccc1OCC(=O)Nc1nnc(S(=O)(=O)N(C)c2ccccc2)s1	.	.	.	13.6%[46 µM]	.
Cc1cccc(C)c1NC(=O)CCCCCNS(=O)(=O)c1ccccc1	1.3%	.	?	3.9%[46 µM]	.
Cc1cc(C)c(NC(=O)c2cc(S(=O)(=O)N3CCC4(CC3)OCCO4)ccc2F)c(C)c1	.	.	.	-17.3%[46 µM]	.
Cc1ccc(-c2c[n+](Cc3ccc(Cl)cc3)c3n2CCC3)cc1	-16.9%[9.22 µM]	.	.	.	-26.7%[10 µM]
O=C(O)CC1(CC(=O)Nc2ccc(Oc3cccc(C(F)(F)F)c3)nc2)CCCC1	-6.9%[9.22 µM]	.	7.94µM*	.	6.8%[10 µM]
Cc1ccc(NC(=O)CSc2nc(=O)n(Cc3ccco3)c3c2CCC3)cc1F	.	.	.	-2.0%[46 µM]	.
N#Cc1cccc(NC(=O)CSc2ccc3c4c(cccc24)C(=O)c2ccccc2-3)c1	7.94µM*	-29.0%	17.8µM*	12.4%	-29.2%
CC(=O)Nc1cc(C(F)(F)F)ccc1N1CCOCC1	3.7%	2.3%	17.7%	8.5%	-9.3%
CCCCCCCCCCCC1=C(O)C(=O)C=C(O)C1=O	.	14.1µM*!	23.8µM*	.	?
O=C(CN(C(=O)c1ccc(Cl)cc1)C1CCCCC1)Nc1ccc(Cl)c([N+](=O)[O-])c1	12.6µM*	-12.6%	?	-2.6%	28.1%[1.9 µM]
CCCc1cc(=O)[nH]c(SCc2nc(-c3ccc(C)cc3)no2)n1	.	.	.	-11.0%[46 µM]	.
CCCCN1C=CC(=C2C(=O)c3ccccc3C2=O)C=C1	-15.8%	.	2.82µM*	.	-177.1%
COc1ccc(NC(=S)NNc2ccc([N+](=O)[O-])cc2S(=O)(=O)Nc2ccc(C)cc2C)cc1	?	14.1µM*	3.98µM*	?	-26.2%[10 µM]
CSc1ccc(CCNC(=O)c2cc3n(n2)CCCN(Cc2ccc(C)cc2)C3=O)cc1	.	.	.	-12.7%[46 µM]	.
O=C(NCc1cccs1)c1ccc2c(c1)sc1nc(-c3ccccc3)cn12	.	.	.	7.2%[46 µM]	.
O=C(Nc1cccn(Cc2c(F)cccc2Cl)c1=O)NC1CCCCC1	-0.8%[9.22 µM]	.	25.1µM*	.	-39.2%[10 µM]
O=C(Cc1cccs1)N1CCC(c2nc3c(nnn3Cc3ccccc3)c(=O)[nH]2)CC1	0.0%	4.47µM*	?	12.6%	-1.2%
Cc1c(Nc2ccc(C=O)cc2)c(=O)n(-c2ccccc2)n1C	13.9%	.	-2.1%	.	-6.8%
COc1cc(C(Nc2ccc(S(=O)(=O)N3CCC(C)CC3)cc2)C(=O)NCC2CCCO2)cc(OC)c1OC (stereo unspecified)	5.6%	-11.5%	3.55µM*	-2.1%	.
Cc1ccc(S(=O)(=O)N/N=C/c2cc([N+](=O)[O-])ccc2O)cc1[N+](=O)[O-]	12.9%	.	12.6µM*	?	10.4%[10 µM]
O=C(Cn1cnc([N+](=O)[O-])n1)N/N=C/c1cc(Cl)ccc1O	11.2µM*	.	7.8%	?	-87.8%
O=C1C=C(Nc2ccc(O)cc2)CC(c2ccco2)C1 (stereo unspecified)	-28.5%	22.4µM*	?	?	-4.8%[10 µM]
CCCCC/C=C\C/C=C\C/C=C\CCCCCCC(=O)NCC(=O)O	.	-5.5%	2.7%	.	12.8%
CC(=O)Nc1sc(C)c(C)c1C(=O)OC(C)C	-13.4%	-15.8%	22.4µM*	1.7%	28.0%[0.074 µM]
NC(=O)CSc1nnnn1-c1ccccc1Cl	-0.9%	.	?	19.3%[46 µM]	-19.2%
Cc1c(Cl)ccc2c1NC(=O)[C@]21N[C@@H](CCC(N)=O)[C@H]2C(=O)N(c3ccc(F)cc3)C(=O)[C@H]21	10.3%	-6.1%	14.1µM*	?	-8.3%[0.074 µM]
CCOC(=O)c1csc(NNC=O)n1	0.2%	-6.8%	-3.9%	9.0%	16.7%[10 µM]

Compound activity as filed in PubChem BioAssay.
